Reference: PubChem BioAssay AID1159580 (chemical genetic matrix, 2015)
In all, about 5,500 compounds went through this assay and about 2,000 (36%) were called active. Roughly 18% stayed inconclusive and do not appear here. No stated cut-off is given here; in the data, active means normalized growth mostly below about 0.91 (no sharp cut-off); inconclusive means no clear call, values can overlap the other calls; inactive means mostly above about 0.92. The list shows a part of the results.

Assay: chemical genetic growth profiling, strain panel (AID 1159580);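 further: tested at 20 µM; growth read once vehicle control cultures reached saturation at 30 °C; 1 = growth at the plate median or of vehicle wells; lower values mean less growth of the strain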
Settings: S. cerevisiae deletion strains, growth OD

Measured: normalized growth

CCCN(CCC)CCc1ccc(O)c(O)c1
inactive: locus YAL040C, strain CLN3, hits give low values 1.03 | locus YCL061C, strain MRC1 (second series), hits give low values 1 | locus YDR363W, strain ESC2, hits give low values 1.04 | locus YER002W, strain NOP16, hits give low values 1.01 | locus YGR078C, strain PAC10, hits give low values 0.992 | locus YMR263W, strain SAP30, hits give low values 0.995 | locus YNL153C, strain GIM3, hits give low values 1 | locus YNL175C, strain NOP13, hits give low values 0.997 | locus YNL197C, strain WHI3, hits give low values 1 | locus YNL224C, strain SQS1, hits give low values 0.994 | locus YNL322C, strain KRE1, hits give low values 1.02 | locus YOR083W, strain WHI5 (second series), hits give low values 1.01 | locus YPL241C, strain CIN2, hits give low values 1
